High-throughput results deposited in PubChem by National Center for Advancing Translational Sciences (NCATS).
Hits are enriched below; roughly 18% of the tested compounds scored in any of these assays.
DT40 TDP1 CPT = DT40-hTDP1 cell growth loss with CPT | AID 686979 | Potency, µM (series often up to 46.2 µM), without a hit: at the top dose activity change, negative = growth inhibition, most hits filed as inhibitors | 12% of 420,000 active | chicken DT40 Tdp1-/-;hTDP1 cells + 20 nM CPT, ATP luminescence, 48 h; also: potency is read from the fitted curve at half-maximal effect; nearly all actives have a fitted effect of over 55% in size
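Chicken DT40 Tdp1-/- cells complemented with human TDP1, 400 cells/well, exposed to compounds plus 20 nM camptothecin for at least 48 h at 37 C; viability read as ATP content by CellTiter-Glo luminescence.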
TDP1 inh = inhibitors of human tyrosyl-DNA phosphodiesterase TDP1 | Q9NUW8 | recombinant TDP1, AlphaScreen DNA substrate cleavage | Potency, µM (highest dose often 130 µM), for inactives: top-dose activity change, negative = inhibition, most hits filed as inhibitors | 0.28% of 350,000 active | AID 485290; also: potency is read from the fitted curve at half-maximal effect; nearly all actives have a fitted effect of over 40% in size
Target sequence (Q9NUW8 whole entry, looked up): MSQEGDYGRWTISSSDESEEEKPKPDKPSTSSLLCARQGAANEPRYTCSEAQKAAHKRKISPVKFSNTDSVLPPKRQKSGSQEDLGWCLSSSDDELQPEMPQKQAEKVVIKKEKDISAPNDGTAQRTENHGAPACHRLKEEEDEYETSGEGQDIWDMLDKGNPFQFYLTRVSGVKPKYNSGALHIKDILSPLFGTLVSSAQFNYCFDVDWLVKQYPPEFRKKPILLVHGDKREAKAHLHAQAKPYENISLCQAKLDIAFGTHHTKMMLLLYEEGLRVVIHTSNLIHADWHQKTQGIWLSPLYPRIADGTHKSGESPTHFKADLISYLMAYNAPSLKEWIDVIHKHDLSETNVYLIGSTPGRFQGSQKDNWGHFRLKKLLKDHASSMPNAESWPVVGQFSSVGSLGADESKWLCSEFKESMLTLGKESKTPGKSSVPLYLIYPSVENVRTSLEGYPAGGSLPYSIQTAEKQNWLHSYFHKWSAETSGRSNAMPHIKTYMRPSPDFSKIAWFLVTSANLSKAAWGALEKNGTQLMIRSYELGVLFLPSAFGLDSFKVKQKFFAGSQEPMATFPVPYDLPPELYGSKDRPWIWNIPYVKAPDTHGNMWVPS
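Recombinant E. coli-expressed Tdp1 (1 nM) preincubated with compound 15 min at RT, then 5'-biotin/3'-phosphotyrosine-FITC DNA substrate (15 nM) added for 5 min. AlphaScreen beads (10 ug/ml) added, 10 min RT; tyrosine-FITC cleavage read as signal loss.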
IL-1B inflam inh = blocks inflammasome-driven IL-1 beta release | activity change, % at 57.5 µM | 4.7% of 360,000 active | THP-1 LPS/ATP IL-1B secretion, AlphaLISA, 16 h; active compounds read low | AID 743279; in the data active = activity change below about -50%; inconclusive = mostly about -30% to -49%
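THP-1 cells pretreated 1 hr with compounds (up to 57.5 uM final), then stimulated with LPS (250 ng/mL final) plus ATP (1.25 mM final); secreted IL-1B measured by AlphaLISA after 16 hr, decreased signal indicating inhibition.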
Six1-Eya2 blk = blocks human Six1 binding to Eya2 | Q15475+O00167 | AlphaScreen GST-Six1/His-Eya2 binding, biochemical; active compounds read low | activity change, % (concentration not given with the values) | 0.56% of 360,000 active | AID 651725; in the data active = activity change below about -65%; inconclusive = mostly about -30% to -63%
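Six1/Eya2 binding was read as AlphaScreen signal after compounds were pinned into GST-Six1 plus His-tagged Eya2 (5X stock 250/500 nM) in pH 8.0 Tris/NaCl/TCEP buffer, beads added, then incubated 1 h, 37 C, dark.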
DT40 TDP1 no CPT = qHTS for Inhibitors of human tyrosyl-DNA phosphodiesterase 1 (TDP1): qHTS in cells in absence of CPT; AID 686978, 2013; 15% of 420,000 active; DT40 Tdp1-/- hTDP1 cells, no CPT, ATP luminescence, 48 h; Potency, µM (doses to about 46.2 µM), for the others: top-dose activity change, negative = growth inhibition, actives largely listed as inhibitors; also: potency is read from the fitted curve at half-maximal effect; nearly all actives have a fitted effect of over 55% in size
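Seeded 400 DT40-hTDP1 cells/well (vehicle DMSO, no 20 nM CPT); pinned compounds; ≥48 hr at 37 °C; CellTiter-Glo luminescence as viability measure.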
CtBP-E1A inh = CtBP/E1A binding inhibition | AlphaScreen GST-E1A/His-CtBP binding, 1536-well; active compounds read low | activity change, % (test concentration not listed) | 0.49% of 340,000 active; in the data active = activity change below about -65%; inconclusive = mostly about -30% to -63%
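Homogeneous bead-based format: GST-tagged E1A captured on glutathione donor beads, His-tagged CtBP on nickel acceptor beads; compounds precede bead addition by 2 h at 37 °C.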
* marks the source's active call; other numbers are inactive results; ? = inconclusive; / = no result given; ! = not confirmed by another sample. Unless noted, calls follow the shape of the dose curve; as a rule, active = well fitted curve in the direction sought with a large enough effect; inconclusive = small, poorly fitted or top-dose-only effect, or another doubt; inactive = no such curve, though single readings can be large; an effect the other way counts as inactive or inconclusive. % is scaled to controls: 0 for no effect and ±100 for the full control effect.

SMILES	DT40 TDP1 CPT	TDP1 inh	IL-1B inflam inh	Six1-Eya2 blk	DT40 TDP1 no CPT	CtBP-E1A inh
COCCNc1nc(NCCCN2CCCC2=O)c2sc(-c3ccccc3)cc2n1	?	/	0	?	?	?
N#C/C=C(/N)N1CCN(c2ccc(Cl)c(Cl)c2)CC1	?	3%	?	-17	16µM*	-4
COc1ccccc1NC(=O)C1CCCN(S(=O)(=O)c2cccc3nsnc23)C1 (configuration not stated)	-25%	3%	-6	13	-26%	24
CCOC(=O)c1c(C)[nH]c(C(=O)CSc2ccc(Cl)cc2)c1C	-19%	-7%	9	2	?	0
CCc1nn(-c2ccccc2)c(N)c1-c1ccc(OC)c(OC)c1	3%	8%	19	-10	6%	-10
CCOC(=O)/C(C#N)=C\c1ccco1	0%	/	-10	-6	2%	-1
CC(OC(=O)c1snc(C(=O)NC2CCCCC2)c1N)C(=O)NC(C)(C)C (configuration not stated)	14µM*	2%	0	10	13µM*	0
CC(=O)Nc1ccc(S(=O)(=O)N2CCN(C34CC5CC(CC(C5)C3)C4)CC2)cc1	-20%	3%	5	0	?	2
CCCCCCSc1cccc(-c2nc3cc(C)ccn3c2NCc2ccccc2)c1	13µM*	2%	-84*!	11	13µM*	-5
COC(=O)c1sccc1OC(C)C(C)=O (configuration not stated)	-18%	-3%	-3	-1	-10%	-2
CCc1nc2ccc(C(=O)NCc3ccc(C)o3)cc2nc1CC	?	6%	-12	-7	-23%	-8
Cc1ccc(CN2CC(C(=O)N3CC=C(c4ccccc4)CC3)CC2=O)cc1 (configuration not stated)	?	5%	-1	-4	?	4
COc1cc(CNc2ccc3[nH]c(=O)[nH]c3c2)cc(Br)c1OCC(=O)NC(C)(C)C	?	8%	-68*	-25	?	-25
COc1ccc(C(=O)Nc2cc3c4c(c2)CC(=O)N4CCC3)c(OC)c1	?	5%	15	-5	?	-7
CCOC(=O)c1c(C)sc2c1N(C(=O)CN(CC)CC)c1ccccc1S2	?	0%	-11	-12	21µM*	0
COCCCn1cnc2c(c1=O)c1nc3ccccc3nc1n2-c1ccccc1	?	-2%	3	10	-28%	-1
COc1ccc(S(=O)(=O)N2CCN(C(=O)c3c(C)nn(-c4ccccc4)c3Cl)CC2)cc1	?	1%	-11	5	23µM*	1
CCOC(=O)c1sc(NC(=O)c2ccncc2)c(C#N)c1C	6.5µM*	8%	26	-1	5.2µM*	-4
CCc1nnc2c3ccccc3nc(Nc3cc(C)cc(C)c3)n12	6.5µM*	2%	/	/	3.7µM*	/
CCc1nc(NCC2CCCO2)c(C#N)c2c1COC(C)(C)C2 (configuration not stated)	?	0%	-17	-1	-10%	-3
COc1ccc(-c2cc3nc(-c4ccccc4)cc(N4CCCC(O)C4)n3n2)cc1 (configuration not stated)	16µM*	-13%	?	7	12µM*	/
Cc1c(N/C=C/C(=O)C(F)(F)F)c(=O)n(-c2ccccc2)n1C	-8%	-8%	-13	3	-2%	4
COc1ccc(Cl)cc1NC(=O)c1cccc([N+](=O)[O-])c1O	12µM*	/	-1	-1	8.2µM*	-1
Cc1ccc(S(=O)(=O)N2C3CCCCC3O[C@H]2CC(=O)c2cccs2)cc1 (some centres not stated)	?	/	-4	3	?	3
COc1ccccc1-c1nc(-c2ccccc2)nc(N2CCN(C)CC2)c1C#N	-17%	0%	-52*	-14	?	0
SMILES	DT40 TDP1 CPT	TDP1 inh	IL-1B inflam inh	Six1-Eya2 blk	DT40 TDP1 no CPT	CtBP-E1A inh
O=C(CC1c2ccccc2C=C(c2ccsc2)N1c1ccc(-c2cccnc2)cc1)C1CC1 (configuration not stated)	?	/	-13	13	18µM*	19
Cc1c(C)n(Cc2ccc(Cl)cc2)c2ccc(C(=O)NCCN3CCOCC3)cc12	?	13%	0	-14	?	-19
Cc1ccc(NC(=S)N(CCCN2CCN(C)CC2)Cc2cccs2)cc1C	-10%	2%	-61*	-8	-28%	-18
Cc1cccc(C)c1NC(=S)NC(=O)CCc1ccccc1	4%	4%	15	-2	-25%	9
Cc1ccc(CNC(=O)c2ccc3c(c2)c(C)c(C)n3Cc2ccc(Cl)cc2)o1	?	8%	/	/	5.2µM*	/
COc1ccccc1COCC(O)CN(Cc1ccco1)Cc1ccccc1O (configuration not stated)	?	2%	?	-9	?	13
CN(C)c1ccc(CNC(=O)CCc2ccc(S(=O)(=O)N3CCCCCC3)cc2)cc1	?	4%	-64*	-24	15µM*	-25
CC(C)N(C(=O)CSc1nnc(-c2cc3ccccc3cc2O)n1Cc1ccco1)C(C)C	13µM*	3%	-7	-14	21µM*	-10
Cc1ccnc(NC(c2ccccc2)c2ccc3cccnc3c2O)c1 (configuration not stated)	?	/	99	-78*	21µM*	-88*
CCOc1ccc2c(c1)c(=O)c(C(=O)c1ccccc1)cn2Cc1ccccc1	21µM*	2%	/	/	15µM*	/
Cc1cc(C)nc(-n2nc(C)cc2NC(=O)c2ccc(S(=O)(=O)N3CCOCC3)cc2)n1	-30%	8%	11	5	-24%	/
CCN(CC)C(=O)c1sc2c(c1C)c(=O)n(Cc1ccccc1)c(=O)n2Cc1ccc(Cl)cc1	?	5%	/	/	4.6µM*	/
